The supplement of paper PMC6089552
Out of some 3,200 compounds screened, about 300 (9.4%) showed activity. This is one part of a sample in which actives are shown more often than they occur.

System: A673/TR/shEF
Experiment: cell viability (LOESS-normalised, relative to median of negative controls) (log2 ratio); higher = more viable cells (less compound effect), active = hit call of the paper (over 3 MAD below the median)
Conditions: treatment time: 72 h
In short: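 A673/TR/shEF Ewing sarcoma cells were plated at 1,500 per well in 384-well plates and cultured with or without doxycycline, added 24 h before compounds, to induce EWS-FLI1 shRNA knockdown. Library compounds at two or more concentrations, alongside DMSO controls, were applied for three days. Cell viability was measured by CellTiter-Glo luminescence on an Envision reader. Readings were LOESS-corrected per plate, divided by the median of negative controls and log2-transformed, and hits were wells lying at least three median absolute deviations from the median of all screened wells.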

[1] = 0.25 µM, library screen: screen1, EWS-FLI1 expression: high (no doxycycline)
[2] = 0.25 µM, library screen: screen1, EWS-FLI1 expression: low (doxycycline-induced shRNA knockdown)
[3] = 2.5 µM, library screen: screen1, EWS-FLI1 expression: high (no doxycycline)
[4] = 2.5 µM, library screen: screen1, EWS-FLI1 expression: low (doxycycline-induced shRNA knockdown)
[5] = 0.25 µM, library screen: screen2, EWS-FLI1 expression: high (no doxycycline)
[6] = 0.25 µM, library screen: screen2, EWS-FLI1 expression: low (doxycycline-induced shRNA knockdown)
[7] = 2.5 µM, library screen: screen2, EWS-FLI1 expression: high (no doxycycline)
[8] = 2.5 µM, library screen: screen2, EWS-FLI1 expression: low (doxycycline-induced shRNA knockdown)
[9] = 0.025 µM, library screen: screen1, EWS-FLI1 expression: high (no doxycycline)
[10] = 0.025 µM, library screen: screen1, EWS-FLI1 expression: low (doxycycline-induced shRNA knockdown)
[11] = 25 µM, library screen: screen1, EWS-FLI1 expression: high (no doxycycline)
[12] = 25 µM, library screen: screen1, EWS-FLI1 expression: low (doxycycline-induced shRNA knockdown)
[13] = 0.103 µM, library screen: screen3, EWS-FLI1 expression: high (no doxycycline)
[14] = 0.103 µM, library screen: screen3, EWS-FLI1 expression: low (doxycycline-induced shRNA knockdown)
[15] = 0.308 µM, library screen: screen3, EWS-FLI1 expression: high (no doxycycline)
[16] = 0.308 µM, library screen: screen3, EWS-FLI1 expression: low (doxycycline-induced shRNA knockdown)
[17] = 0.926 µM, library screen: screen3, EWS-FLI1 expression: high (no doxycycline)
[18] = 0.926 µM, library screen: screen3, EWS-FLI1 expression: low (doxycycline-induced shRNA knockdown)
[19] = 2.8 µM, library screen: screen3, EWS-FLI1 expression: high (no doxycycline)
[20] = 2.8 µM, library screen: screen3, EWS-FLI1 expression: low (doxycycline-induced shRNA knockdown)
[21] = 8.3 µM, library screen: screen3, EWS-FLI1 expression: high (no doxycycline)
[22] = 8.3 µM, library screen: screen3, EWS-FLI1 expression: low (doxycycline-induced shRNA knockdown)
[23] = 25 µM, library screen: screen3, EWS-FLI1 expression: high (no doxycycline)
[24] = 25 µM, library screen: screen3, EWS-FLI1 expression: low (doxycycline-induced shRNA knockdown)

Measured: cell viability (log2)

COc1c(Cl)c(C)c2c(c1Cl)OC(=O)c1c(C)c(Cl)c(O)c(Cl)c1O2
inactive: [1] 0.0361 | [2] 0.0285 | [3] 0.0998 | [4] 0.0885

CC1CN(S(=O)(=O)c2cccc3cnccc23)CCN1 (stereo unspecified)
inactive: [5] 0.246 | [6] 0.094 | [7] 0.214 | [8] 0.111

CN([C@@H](Cc1ccc(OS(=O)(=O)c2cccc3cnccc23)cc1)C(=O)N1CCN(c2ccccc2)CC1)S(=O)(=O)c1cccc2cnccc12
inactive: [9] 0.267 | [10] 0.00847 | [1] 0.23 | [2] -0.0263 | [5] 0.0748 | [6] 0.07 | [4] 0.0275 | [7] 0.166 | [8] -0.012 | [12] 0.00423
active: [3] -0.171 | [11] -0.315

COc1ccccc1NC1CC(C)N(C(=O)c2ccc(C)cc2)c2c(C)cccc21 (stereo unspecified)
inactive: [1] 0.107 | [2] 0.0693 | [3] 0.128 | [4] 0.111

CCCN(CCC)C(=O)C(CCC(=O)O)NC(=O)c1ccccc1 (stereo unspecified)
inactive: [1] 0.188 | [2] 0.0317 | [5] 0.129 | [6] 0.0785 | [3] 0.223 | [4] 0.0771 | [7] 0.121 | [8] 0.115

Nc1ccc(C(=O)NCC(=O)O)cc1
inactive: [1] 0.0323 | [2] 0.126 | [3] 0.15 | [4] 0.151

CC(C)C[C@H](NC(=O)[C@H](CCC(=O)O)NC(=O)CNC(=O)c1ccc(/C=C/C(=O)O)cc1)C(N)=O
inactive: [10] 0.0951 | [1] -0.0717 | [2] 0.0592 | [3] -0.0597 | [4] 0.0308 | [11] -0.00491 | [12] -0.0971
active: [9] -0.138

CC(=O)O[C@@H]1CC2C(C)(C)C(=O)CC[C@]2(C)C2CC[C@]3(C)C(=CC(=O)O[C@H]3c3ccoc3)[C@@]21C (stereo partly specified)
inactive: [1] 0.0774 | [2] 0.142 | [3] 0.182 | [4] 0.164

CCCCC(=O)N(Cc1ccc(-c2ccccc2-c2nn[nH]n2)cc1)[C@H](C(=O)O)C(C)C
inactive: [13] 0.0298 | [14] -0.0095 | [15] 0.124 | [16] 0.0801 | [17] 0.0765 | [18] 0.054 | [19] 0.0694 | [20] 0.124 | [21] 0.00201 | [22] 0.078 | [23] 0.137 | [24] 0.104

COc1ccc(/C=C/C(=O)O)cc1OC
inactive: [1] -0.00585 | [2] -0.00138 | [3] 0.164 | [4] 0.0104

CC(C)N1C(=O)C(=Cc2cccs2)SC1=S
inactive: [1] 0.108 | [2] 0.0522 | [3] 0.148 | [4] 0.0877

O=C1CC[C@]23/C=C/C(=O)NCCCCNCCCNC(=O)/C=C/c4ccc(c2c4)O[C@@H]3C1
inactive: [1] 0.0958 | [2] 0.0883 | [3] 0.0986 | [4] 0.157

COc1cc([C@@H]2c3cc4c(cc3[C@@H](O[C@@H]3O[C@@H]5CO[C@@H](C)O[C@H]5[C@H](O)[C@H]3O)[C@H]3COC(=O)[C@H]23)OCO4)cc(OC)c1O
active: [3] -0.176 | [7] -0.711 | [19] -0.212 | [21] -0.857 | [22] -0.166 | [23] -1.25 | [24] -0.367
inactive: [13] 0.16 | [14] 0.0754 | [1] 0.0215 | [2] 0.0298 | [5] 0.197 | [6] 0.0698 | [15] 0.0781 | [16] 0.0446 | [17] 0.0107 | [18] 0.0985 | [4] 0.00733 | [8] 0.00714 | [20] -0.0251

COc1cc([C@@H]2c3cc4c(cc3[C@@H](O[C@@H]3O[C@@H]5CO[C@@H](c6cccs6)O[C@H]5[C@H](O)[C@H]3O)[C@H]3COC(=O)[C@H]23)OCO4)cc(OC)c1O
active: [1] -0.797 | [2] -0.349 | [15] -0.326 | [17] -0.931 | [18] -0.262 | [3] -1.74 | [4] -0.557 | [19] -1.32 | [20] -0.472 | [21] -2.12 | [22] -0.477 | [23] -3.07 | [24] -0.784
inactive: [13] -0.0319 | [14] -0.00588 | [16] -0.0159

CCCC(CC)CCOC(=O)COc1cc(Cl)c(Cl)cc1Cl (stereo unspecified)
inactive: [1] 0.0358 | [2] 0.0314 | [3] 0.0377 | [4] 0.068

NCCCC(N)CC(=O)NCC1NC(=O)C(CO)NC(=O)C(N)CNC(=O)C(C2CCN=C(N)N2)NC(=O)/C(=C/NC(N)=O)NC1=O (stereo unspecified)
inactive: [1] 0.0914 | [2] 0.117 | [3] 0.124 | [4] 0.0772

CC1=C(C(=O)OCCOc2ccccc2)C(c2coc3ccccc3c2=O)C2=C(CCCC2=O)N1 (stereo unspecified)
inactive: [1] 0.0678 | [2] -0.0908 | [3] 0.0965 | [4] 0.143

COc1cc2nc(N3CCN(C(=O)C4=C[C@H]5C=C[C@@H]4CC5)CC3)nc(N)c2cc1OC
inactive: [5] 0.165 | [6] 0.0668 | [7] 0.132 | [8] 0.0728

NCCCCC(N)C(=O)NC(Cc1c[nH]c2ccccc12)C(=O)NC(CCCCN)C(=O)O (stereo unspecified)
inactive: [1] 0.0147 | [2] 0.0512 | [3] 0.141 | [4] 0.0544

COC(=O)c1c(OC)cc2c(c1C)Oc1c(Cl)c(OC(C)=O)c(Cl)c(C)c1C(=O)O2
inactive: [1] 0.0846 | [2] 0.126 | [3] 0.0897 | [4] 0.152

COC(=O)C1=C(C)N=c2sc(=Cc3cccnc3)c(=O)n2C1c1ccccc1 (stereo unspecified)
inactive: [1] 0.123 | [2] 0.0677 | [3] 0.0796 | [4] 0.107
